Only a selection was taken, and hits are over-represented in it overall.
AmpC inh detg – qHTS Inhibitors of AmpC Beta-Lactamase (assay with detergent). hit rate 0.041% among 370,000. AmpC hydrolysis of nitrocefin, absorbance 480 nm, 0.01% Triton. AID 485294, 2010. Potency, µM (titrated, usually from 114 µM), hits mostly inhibitors; note: nearly all actives have a fitted effect of over 25% in size
Target sequence (P00811 whole entry, looked up): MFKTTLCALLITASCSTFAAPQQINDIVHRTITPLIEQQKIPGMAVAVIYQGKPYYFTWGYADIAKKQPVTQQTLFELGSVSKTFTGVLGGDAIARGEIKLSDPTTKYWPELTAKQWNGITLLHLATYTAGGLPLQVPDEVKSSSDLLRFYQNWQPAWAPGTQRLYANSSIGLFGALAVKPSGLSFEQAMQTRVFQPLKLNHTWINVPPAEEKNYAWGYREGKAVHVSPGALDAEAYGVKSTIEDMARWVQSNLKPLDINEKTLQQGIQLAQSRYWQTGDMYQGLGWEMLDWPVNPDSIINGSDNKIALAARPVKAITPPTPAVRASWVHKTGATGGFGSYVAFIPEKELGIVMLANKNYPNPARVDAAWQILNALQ
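AmpC (5.3 nM in the dispensed reagent) in 20 mM phosphate pH 7.0 with 0.01% (detergent screen) or 0.0001% Triton X-100 was preincubated with compounds for 15 min at room temperature. Nitrocefin was then added from an 800 uM solution, and hydrolysis was followed at 480 nm.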
NS1 function inh – qHTS Assay for Inhibitors of Influenza NS1 Protein Function. Potency, µM (top dose mostly 46.1 µM). hit rate 0.4% among 270,000. AID 2326, 2010; calls by dose curve; note: actives are rising curves; nearly all actives have a fitted effect of over 50% in size
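Growth recovery, yeast-based: influenza A NS1 expressed in S. cerevisiae causes slow growth, and suppressors are detected by OD600. The parent strain without NS1 is used as positive control.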
AmpC inh no detg – qHTS Inhibitors of AmpC Beta-Lactamase (assay without detergent); P00811; hit rate 0.52% among 330,000; Potency, µM (highest dose often 57.1 µM), usual class: inhibitors; AID 485341, 2010; AmpC nitrocefin hydrolysis, absorbance 480 nm, 0.0001% Triton; note: nearly all actives have a fitted effect of over 20% in size
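AmpC (5.3 nM in the dispensed reagent) in 20 mM phosphate pH 7.0 with 0.01% (detergent screen) or 0.0001% Triton X-100 was preincubated with compounds for 15 min at room temperature. Nitrocefin was then added from an 800 uM solution, and hydrolysis was followed at 480 nm.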
Shiga inhibitor – A qHTS for Small Molecule Inhibitors of Shiga Toxin. Vero cells, Shiga toxin protein synthesis inhibition reporter. inhibition, % at 38.7 µM. hit rate 9.2% among 290,000; in the data active = inhibition mostly above about 28%, no sharp cut-off; inactive = mostly below about 43%
Cycloheximide cs – Cycloheximide Counterscreen for Small Molecule Inhibitors of Shiga Toxin; max response, %; hit rate 12% among 300,000; cell reporter, cycloheximide protein synthesis inhibition counterscreen; in the data active = max response mostly above about 13%, no sharp cut-off; inactive = mostly below about 14%; note: read at 38.3 µM for the half of the compounds with a filed dose
Each line names hits and unclear results; the compound was inactive in the other large screens. Unless noted, calls come from the whole dose curve; as a rule, active = well fitted curve in the direction sought with a large enough effect; inconclusive = small, poorly fitted or top-dose-only effect, or another doubt; inactive = no such curve, though single readings can be large; an effect the other way counts as inactive or inconclusive.

Nc1nonc1-n1nnc(C(=O)N/N=C/c2ccc(O)cc2)c1COc1ccc(F)cc1	none
CCCCCC(=O)Nc1sc(C)c(C)c1C#N	Shiga inhibitor active, Cycloheximide cs 42
CC(=O)Nc1cc(C(=O)OCC(=O)c2ccccc2)ccc1C	Shiga inhibitor active, Cycloheximide cs 35
COc1ccc(NC(=S)NC(=O)C2CCCCC2)cc1	none
O=C(N[C@@H](Cc1c[nH]c2ccccc12)C(=O)NC1CC1)c1ccccc1Cl	AmpC inh detg inconclusive, Cycloheximide cs 46.6
COCCNC(=O)COc1ccc(C)cc1C	none
CCCc1nnc2n1N=C(c1ccc(OC)c(OC)c1)CS2	none
CC(C)(CCC(=S)N1CCOCC1)C1CCCCC1	AmpC inh detg inconclusive, Cycloheximide cs 25.5
O=C(Nc1ccc(C(=O)Nc2ccccc2Cl)cc1)c1cccnc1	Shiga inhibitor 29, Cycloheximide cs 19
CCOc1c(Br)cc(CNc2ccc3c(c2)OCCO3)cc1OC	Shiga inhibitor 97, Cycloheximide cs 49
Cc1nc(S(=O)(=O)c2ccc(Cl)cc2)c(NCc2ccccc2)o1	AmpC inh detg 56µM
Oc1cccc2ccc(/C=C/c3ccccc3Br)nc12	Shiga inhibitor 83.2, Cycloheximide cs 62.3
c1ccc2cc3[nH]c(CN4CCOCC4)nc3cc2c1	Shiga inhibitor 35, Cycloheximide cs 17
CCS(=O)(=O)NCc1csc(-c2ccccc2)n1	Cycloheximide cs 15
COc1cc(C(=O)OCCCN2CCOCC2)ccc1O	Cycloheximide cs 17
C=CCn1c(COc2ccccc2)nnc1SCC(=O)Nc1ccc2c(c1)OCCO2	none
O=C(N/N=C/C1CC2C=CC1C2)c1ccccc1O (stereo not drawn)	Shiga inhibitor 68, Cycloheximide cs 40
O=C(Nc1ccc(OC(F)(F)F)cc1)c1ccc2nc[nH]c2c1	Cycloheximide cs 33 (no result: Shiga inhibitor)
O=C(O)CCCCCNC(=O)c1cccc(Br)c1	AmpC inh detg inconclusive
CCOc1ccccc1Nc1nc2ccccc2c2nncn12	none (no result: NS1 function inh, AmpC inh no detg, Shiga inhibitor, Cycloheximide cs)
COC(=O)c1ccccc1NC(=O)c1c(C)oc2ncn(C)c(=O)c12	none (no result: NS1 function inh, AmpC inh no detg, Shiga inhibitor, Cycloheximide cs)
COc1ccccc1N1CCN(C2CCCN(C(=O)c3cc(C4CC4)on3)C2)CC1 (stereo not drawn)	AmpC inh detg inconclusive
Cc1ccc(-c2nsc3c(N4CCC(C(N)=O)CC4)ncnc23)cc1	AmpC inh detg inconclusive, Shiga inhibitor 51.8, Cycloheximide cs 32.9
Cc1ccc(NC(=S)N2CCCC(c3nc4ccc(C)cc4[nH]3)C2)c(C)c1 (stereo not drawn)	Cycloheximide cs 10.1
CCOC(=O)/C=C/[C@H]1CCc2cccc(Cl)c2O1	none (no result: NS1 function inh, Shiga inhibitor, Cycloheximide cs)
COc1ccc(C2C(C(N)=O)=C(C)Nc3ncnn32)cc1 (stereo not drawn)	Cycloheximide cs 22
CC(=O)Nc1ccc(NC(=O)c2ccc(NC(=O)c3ccccc3)cc2)cc1	none
O=C(O)CSc1nc2ccccc2s1	none
COC(=O)c1cc(S(=O)(=O)NCCN2CCOCC2)cn1C	AmpC inh detg inconclusive
CC1=C(C(=O)Nc2ccc(CC(=O)NCc3ccccc3C)cc2)SCCO1	AmpC inh detg inconclusive, Shiga inhibitor 55, Cycloheximide cs 22
O=C(NNC(=O)c1cc2ccccc2cc1O)Nc1ccc(F)cc1F	AmpC inh no detg 13µM
NC(=O)c1ncn([C@@H]2O[C@H](CO)[C@@H](O)[C@H]2O)c1N	none (no result: AmpC inh detg, NS1 function inh, AmpC inh no detg)
Cc1ccc(NC(=O)CCn2cnc3cc(C)c(C)cc32)cc1	none
COc1ccc(S(=O)(=O)N2CCN(Cc3cc(OC)c(OC)c(OC)c3)CC2)cc1	none
CC(C)c1ccc(NC(=O)C2CC2c2ccccc2)cc1 (stereo not drawn)	Cycloheximide cs 18
O=C(CNCCO)N1N=C(c2cccs2)CC1c1cccs1 (stereo not drawn)	none
CCOC(=S)NC(=O)c1sc2ccccc2c1Cl	Cycloheximide cs 32
C/C(=N\NC(=O)c1cccc(Cl)c1)c1cccc(NC(=O)c2ccco2)c1	AmpC inh no detg inconclusive, Shiga inhibitor 90.9, Cycloheximide cs 24.0
CC(=O)Oc1cccc(N2C(=O)c3ccc(C(=O)O)cc3C2=O)c1	none
CC(C)c1cnc2c(c1SCC(=O)N1CCCCC1)c(=O)n(C)c(=O)n2C	none (no result: NS1 function inh, AmpC inh no detg, Shiga inhibitor, Cycloheximide cs)
COc1ccc(NC(=O)C2CCCN2S(=O)(=O)c2ccc3c(c2)CC(C)N3C(C)=O)cc1OC (stereo not drawn)	none
C/C(CC(=O)NCc1ccco1)=N\NC(=O)c1ccc(Cl)cc1Cl	none
O=S(=O)(c1ccc(Cl)cc1)N1CCCN(c2nc3ccc(Cl)cc3s2)CC1	none
COCC(C)n1c(C)cc(C(=O)COC(=O)CNC(=O)c2ccccc2)c1C (stereo not drawn)	Shiga inhibitor 86.2, Cycloheximide cs 53.3
CCOc1ccc(C2=NNC(c3cccs3)=Nc3ccc(OC)cc32)cc1	NS1 function inh inconclusive, Shiga inhibitor 84.8, Cycloheximide cs 34.9
O=c1cnn(-c2ccccc2)c(-c2ccccc2)c1	Shiga inhibitor 62, Cycloheximide cs 23
Cc1cccc(NS(=O)(=O)c2cc(C(=O)N3CCc4ccccc4C3)ccc2Cl)c1C	none
CCCSc1nsc(NC(=O)CC)n1	Shiga inhibitor 72, Cycloheximide cs 38
COCCn1c(C)cc(C(=O)COC(=O)CNC(=O)c2ccccc2)c1C	AmpC inh detg inconclusive, Shiga inhibitor 98.8, Cycloheximide cs 60.7
Cc1cc(O)c(CN2CCN(S(=O)(=O)c3cccs3)CC2)cc1C(C)C	none (no result: NS1 function inh, Shiga inhibitor, Cycloheximide cs)
CN=c1scc(-c2ccc([N+](=O)[O-])cc2)n1/N=C/c1ccco1	Shiga inhibitor 91, Cycloheximide cs 27
CS/C(N)=N/N=C/c1ccc([N+](=O)[O-])cc1	Shiga inhibitor 74.8, Cycloheximide cs 30.2
Oc1ccc(-n2nnnc2SCc2ccccc2Br)cc1	none
CCN1CCN(c2ccc(NC(=O)c3ccc(Br)o3)cc2)CC1	Shiga inhibitor 111, Cycloheximide cs 43
COc1ccc(O)c(C(=O)c2cnn(-c3ccccc3)c2)c1	Shiga inhibitor 96, Cycloheximide cs 29
Cc1ccccc1Oc1ncnc(N)c1[N+](=O)[O-]	none (no result: NS1 function inh)
CCc1cc(=O)oc2c3c(c(Cl)cc12)OCN(Cc1cccc(OC)c1)C3	none (no result: NS1 function inh, AmpC inh no detg, Shiga inhibitor, Cycloheximide cs)
O=C(CN1CCCCC1)NC(=O)NCc1ccccc1	none
CC(C)[C@H](NC(=O)[C@H](CCC(N)=O)NC(=O)CNC(=O)[C@@H]1CCCN1C(=O)[C@H](Cc1ccc(O)cc1)NC(=O)CN)C(=O)O	none (no result: AmpC inh detg, NS1 function inh, AmpC inh no detg)
Cc1ccccc1C(=O)OCn1nnc2ccccc2c1=O	AmpC inh detg inconclusive
Cc1ccc(NC(=O)c2ccc3c(c2)OCO3)cc1S(=O)(=O)N1CCOCC1	none (no result: NS1 function inh, Shiga inhibitor, Cycloheximide cs)
Cc1cc(C(=O)OCC(N)=O)c(C)n1-c1ccccc1	Shiga inhibitor 41, Cycloheximide cs 33 (no result: NS1 function inh)
O=C(Nc1cccc2cccnc12)OCc1ccccc1	Cycloheximide cs 30 (no result: AmpC inh detg, NS1 function inh, AmpC inh no detg)
Cn1c(-c2ccc3c(c2)OCO3)cnc1NCc1ccccc1	Cycloheximide cs 39
